# Among all 340,000 compounds or so, fewer than 10 were called active. The call rests on the fitted dose curve; in most records, active means well fitted inhibition curve with a large enough effect in the main read-out, with a control signal flat (not every such curve was filed as active); inconclusive means small, poorly fitted or top-dose-only effect, or effect the other way, or a change in a side signal; inactive means no such curve, though single readings can be large or run the other way. Only a sample is shown.
# Target: Tumor susceptibility gene 101 protein (Homo sapiens) (UniProt Q99816)
# Assay: qHTS Assay for Iinhibitors of HIV-1 Budding by Blocking the Interaction of PTAP/TSG101; further: % of control where 0% means no effect
# Conditions: Fluorescence polarization, FITC-PTAP peptide / Tsg101 binding; series mostly up to 115 µM; activity change, negative = inhibition: at the top concentration
# Source text: NIH Molecular Libraries Probe Production Network [MLPCN] NIH Chemical Genomics Center [NCGC] MLPCN Grant: 1 R03 MH087464-01A1 PI Name: Dr. Eric Freed, NCI NCGC Assay Overview: Stages of the HIV-1 replication cycle, specifically virus assembly and release, provide underexploited targets for the development of novel antiviral inhibitors. The late stages of HIV-1 replication are mediated by the Gag precursor protein, Pr55Gag. Expression of Pr55Gag is both necessary and sufficient for the production of virus-like particles from Gag-expressing cells. The Gag protein hijacks key host proteins involved in endocytic machinery of the host cell to promote endosomal processing and viral budding. The budding process requires a direct interaction between a […] (PTAP) motif in the p6 domain of Gag and the cellular endosomal sorting protein known as Tsg101. In this way, the Gag PTAP motif promotes the host cells to recruit viral particles to the plasma membrane where the new viral particles are released, effectively turning the host cells into viral factories. A fluorescence anisotropy assay has been developed to quantitatively measure the PTAP-Tsg101 interaction which can be used to screen for inhibitors of this interaction.
# NCGC Assay Protocol Summary: Two uL of the Tsg101 binding domain in buffer (10 mM HEPES pH 7.5; 0.15 M NaCl, 0.01% Tween 20; 3 mM EDTA;0.1 mM TCEP) was dispensed into Greiner black MB 1536-well plates (final concentration 10 uM). Then, 23 nL of compounds or DMSO were delivered to each well using a pin tool. Finally, 2 uL of a FITC-labeled peptide containing the PTAP motif (1) in the same buffer was dispensed (50 nM final concentration) and the binding was allowed to proceed for 20 min. at r.t. Fluorescent polarization was determined using FITC excitation and polarized emission filters on a Perkin Elmer Viewlux. Keywords: Tsg101, PTAP, Gag, HIV, fluorescent polarization, MLSMR, MLPCN, NIH Roadmap, qHTS, NCGC
# Sequence of Tumor susceptibility gene 101 protein (Homo sapiens) (Q99816 whole entry, looked up): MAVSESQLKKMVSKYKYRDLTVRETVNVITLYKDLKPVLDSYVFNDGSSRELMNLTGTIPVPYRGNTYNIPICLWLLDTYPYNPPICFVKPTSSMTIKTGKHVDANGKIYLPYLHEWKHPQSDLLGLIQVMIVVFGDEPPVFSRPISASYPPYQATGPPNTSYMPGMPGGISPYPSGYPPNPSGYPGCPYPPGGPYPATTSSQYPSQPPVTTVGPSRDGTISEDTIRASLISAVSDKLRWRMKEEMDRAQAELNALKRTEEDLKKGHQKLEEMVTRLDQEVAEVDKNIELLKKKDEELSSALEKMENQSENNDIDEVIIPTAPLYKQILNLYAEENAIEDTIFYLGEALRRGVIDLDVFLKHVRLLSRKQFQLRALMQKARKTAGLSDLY
row,Compound,"activity change, negative = inhibition"
1,CS(=O)(=O)N1CCCC(C(=O)N2CCOCC2)C1 (configuration not stated),-5.04% (inactive)
2,CCCN1C(=O)C(NC(C)=O)c2cc(OC)ccc21 (configuration not stated),-3.66% (inactive)
3,O=C(NC1CCCC1)C(c1ccc(N2CCOCC2)cc1)N(C(=O)c1ccco1)c1ccccc1F (configuration not stated),1.97% (inactive)
4,O=C(Nc1ccccc1-c1nnn(CC(=O)N2CCCc3ccccc32)n1)c1cccc(Cl)c1,-0.614% (inactive)
5,CC(C)C(O)C1CCN(Cc2nc(Cc3ccccc3Cl)no2)CC1 (configuration not stated),0.208% (inactive)
6,O=C(Nc1ccc2c(c1)nc1n2CCCCC1)c1cc(S(=O)(=O)N2CCOCC2)ccc1Cl,-2.8% (inactive)
7,C=CCn1c(COc2ccc(F)cc2)nnc1SCC(=O)Nc1cccc(S(N)(=O)=O)c1,0.597% (inactive)
8,CCc1c(O)nc(SCC(=O)Nc2ccccc2)n(C(C)CC)c1=O (configuration not stated),-0.227% (inactive)
9,COc1cc(OC)cc(C(=O)NNC(=O)Cc2cccs2)c1,-8.25% (inactive)
10,Cc1cc(C)cc(-c2nnc(SCC(=O)NC3CC3)o2)c1,-1.42% (inactive)
11,CCc1cccc(C)c1NC(=S)N(CCCN1CCN(C)CC1)Cc1cccs1,0.428% (inactive)
12,COc1cccc(NC(=O)Cn2c3ccc(F)cc3c3nc4n(c(=O)c32)CCS4)c1,-1.9% (inactive)
13,O=S(=O)(NN=C1CCCCCCC1)c1ccc(Br)cc1,-4.04% (inactive)
14,Cn1c2ccccc2n2c(=O)c(=O)n(CC(=O)c3ccc(F)cc3)nc12,-8.82% (inactive)
15,CCOc1ccc(NC(=O)COc2ccc(C(=O)N3CCC(C(N)=O)CC3)cc2OC)cc1,-2.07% (inactive)
16,CC(NS(=O)(=O)c1ccccc1)c1n[nH]c(=S)n1-c1ccccc1 (configuration not stated),-0.439% (inactive)
17,O=C(O)C1CCCCC1C(=O)N1CCN(S(=O)(=O)c2ccc(F)cc2)CC1 (configuration not stated),-1.03% (inactive)
18,COc1ccc(OCc2n[nH]c(=S)n2N)cc1,-2.95% (inactive)
19,Cc1ccccc1-n1cc(CNC(=O)CC2C(=O)NCCN2C/C=C/c2ccccc2)cn1 (configuration not stated),-0.0281% (inactive)
20,CN1CCCN(C(=O)C2CCCCC2)CC1,1.06% (inactive)
21,CCc1nc(SCC(=O)Nc2ccccc2OC)n[nH]1,-2.89% (inactive)
22,CC(=O)N(CN1C(=O)C2CC=CCC2C1=O)c1cccc(Cl)c1 (configuration not stated),-7.15% (inactive)
23,O=C(O)CCN(Cc1ccccc1)S(=O)(=O)c1c(Cl)cccc1Cl,-5.83% (inactive)

row,Compound,"activity change, negative = inhibition"
1,CSc1nc2nc(-c3cccc(C(F)(F)F)c3)ccn2n1,-3.61% (inactive)
2,CC(=O)n1cc([C@@H]2C=C(C(=O)N3CCN(Cc4ccc5c(c4)OCO5)CC3)O[C@H](OCc3ccc(CO)cc3)C2)c2ccccc21,-8.1% (inactive)
3,CC(=O)N1CCOc2ccc(S(=O)(=O)N3CCC(C(=O)Nc4ccccc4F)CC3)cc21,-0.326% (inactive)
4,COc1ccc(Cl)cc1NS(=O)(=O)c1cccc(C(=O)NCC2CCCO2)c1 (configuration not stated),0.431% (inactive)
5,CC1=C2C(=O)OC(c3ccoc3)C2(C)CCC1 (configuration not stated),-4.59% (inactive)
6,C/C(=N\N1CCN(Cc2ccc(C)cc2)CC1)c1ccco1,-3.85% (inactive)
7,O=C1CCC(=O)N1CCOP1(=O)COc2ccccc2OC1,2.82% (inactive)
8,O=C1c2ccccc2NC(c2ccccc2O)N1NS(=O)(=O)c1ccccc1 (configuration not stated),-1.04% (inactive)
9,COc1cccc(C(=O)Nc2cc3c(cc2Br)OCCCO3)c1,-0.834% (inactive)
10,COc1ccccc1C(=O)Nc1ccnn1C1CCN(C(=O)C(C)(C)C)CC1,-1.4% (inactive)
11,O=C(CCSc1ccccc1)NCCSc1ccccn1,-1.87% (inactive)
12,CCCCC(=O)NC(c1ccc(OC)c(OC)c1)c1ccc2cccnc2c1O (configuration not stated),-0.51% (inactive)
13,CN(C)CCNC(=O)c1ccc(Cl)c2cc3ccccc3nc12,-5.17% (inactive)
14,CCCCN(C(=O)CSCC(=O)Nc1ccc(OC)cc1)c1c(N)n(CCC)c(=O)[nH]c1=O,-0.275% (inactive)
15,C=CCN1C(=O)C(Cc2ccc(OCC)cc2)SC1=Nc1ccc(C(=O)O)cc1 (configuration not stated),-2.96% (inactive)
16,O=C(O)CN(Cc1ccco1)S(=O)(=O)c1ccc(F)cc1,-0.137% (inactive)
17,CCN(CC)S(=O)(=O)c1cccc(NC(=O)c2ccc(S(=O)(=O)N3CCCC3)cc2)c1,-3.29% (inactive)
18,CC(NCCO)C(=O)C12CC3CC(CC(C3)C1)C2 (configuration not stated),-5.36% (inactive)
19,COCCNC(=O)C(OC(=O)c1cccs1)c1ccc(F)cc1 (configuration not stated),-1.42% (inactive)
20,O=C1NC(Nc2nc3ccccc3s2)(C(F)(F)F)C(=O)N1C1CCCCC1 (configuration not stated),-3.48% (inactive)
21,COC(=O)c1cc(NC(=O)CC2C(=O)NCCN2C(=O)c2ccc(F)cc2)cc(C(=O)OC)c1 (configuration not stated),-6.53% (inactive)
22,Cc1occc(=O)c1OCc1c(Cl)cccc1Cl,-1.89% (inactive)
23,CCCCc1ccc(NS(=O)(=O)c2cccc(C(=O)N3CCCN(C)CC3)c2)cc1,-4.27% (inactive)

row,Compound,"activity change, negative = inhibition"
1,CCC(=O)N1c2ccc(S(=O)(=O)NCc3ccco3)cc2CC1C (configuration not stated),-2.03% (inactive)
2,Cc1nnc(SCCCCSc2nnc(C)c(=O)[nH]2)[nH]c1=O,-1.02% (inactive)
3,CCOC(=O)c1cccc(NC(=O)CCc2nnc3ccc(N4CCOCC4)nn23)c1,-10.9% (inactive)
4,CCCC[C@H]1COCCS(=O)(=O)N1Cc1cccc(Cl)c1,1.87% (inactive)
5,C/C=C/c1ccc(OCC(=O)NNC(=O)CN(C)S(=O)(=O)c2ccc(C)cc2)c(OC)c1,-5.6% (inactive)
6,CC(C)(C)c1cc(NC(=O)NN2CCOCC2)nn1-c1c(Cl)cc(Cl)cc1Cl,-4.53% (inactive)
7,COc1ccc(OC)c(C(O)c2nc3ccccc3n2C)c1 (configuration not stated),0.975% (inactive)
8,NC(=O)C1(N2CCCC2)CCN(Cc2ccccc2)CC1,-2.04% (inactive)
9,CCOC(=O)C1CN(S(=O)(=O)c2ccc(F)cc2)C1,-0.508% (inactive)
10,CC(C)(C)n1cnnc1Sc1ccc([N+](=O)[O-])cn1,-5.76% (inactive)
11,O=C(COC(=O)/C=C/c1cccc(Cl)c1)NCc1cccs1,-1.32% (inactive)
12,Cc1onc(-c2c(F)cccc2Cl)c1C(=O)Nc1cccc(S(=O)(=O)N2CCCCC2)c1,-3.61% (inactive)
13,CSc1sc(C(=O)NC(=O)NCc2cccnc2)c(C)c1-c1ccon1,-1.8% (inactive)
14,Cc1nn(-c2ccccc2)c2c1C(c1cccc([N+](=O)[O-])c1)N(c1ccccc1)C(=O)N2 (configuration not stated),-1.94% (inactive)
15,CC1(C)C2CCC13CS(=O)(=O)NC3C2 (configuration not stated),-2.1% (inactive)
16,Cc1nc(Nc2ccccc2C)c2cnn(C)c2n1,-1.3% (inactive)
17,O=C1N[C@@H](Cc2ccccc2)C(=O)N2[C@@H]3N(S(=O)(=O)c4ccc(F)cc4)c4ccccc4[C@]3(Br)C[C@@H]12,0.056% (inactive)
18,CCC1=C(OC(=O)N(CC)CC)N2C(=O)OC(=NCC3CC3)[C@]2(C)[C@H]2C1=CC[C@H]1C(=O)N(CC(=O)OC)C(=O)[C@H]12,-10.6% (inactive)
19,CC(C)N1CCc2c(sc(NC(=O)Cc3ccccc3)c2C#N)C1,-2.3% (inactive)
20,C#CCCCc1nc2ccccc2c(=O)n1N,-1.38% (inactive)
21,CCCCN1CC(CO)Oc2cccc(F)c2S1(=O)=O (configuration not stated),-5.79% (inactive)
